Reference: PubChem BioAssay
Calls of active or inactive are those of the source. Unless noted, no rule for the calls is given here.

Assays:
[1] = compounds binding Alexa647 anti-His antibody – biochemical, small-molecule microarray, 635 nm fluorescence, artefact control for SMM control protein annotation, primary screen (AID 1128); details: higher = more signal;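 also: score merges feature fluorescence with signal-to-noise for each printed compound spot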
[2] = tested on: Human papillomavirus type 1a E7 protein (residues 1-88); experiment: HPV1a E7 small-molecule binders, primary screen, biochemical, small-molecule microarray, residues 1-88, 635 nm (AID 1129); details: small-molecule microarray binding, fluorescence 635 nm; higher = more signal
[3] = biological target: Focal adhesion kinase 1 (Homo sapiens) (UniProt Q05397); experiment: PTK2 protein binding on printed compound slides – biochemical, small-molecule microarray, 635/667 nm fluorescence, BSA, DTT, primary screen (AID 1130); details: 635 nm fluorescence, higher = more signal;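 also: composite of spot emission at 667 nm and signal to noise over triplicate slides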
Sequence of Focal adhesion kinase 1 (Homo sapiens) (Q05397 whole entry, looked up): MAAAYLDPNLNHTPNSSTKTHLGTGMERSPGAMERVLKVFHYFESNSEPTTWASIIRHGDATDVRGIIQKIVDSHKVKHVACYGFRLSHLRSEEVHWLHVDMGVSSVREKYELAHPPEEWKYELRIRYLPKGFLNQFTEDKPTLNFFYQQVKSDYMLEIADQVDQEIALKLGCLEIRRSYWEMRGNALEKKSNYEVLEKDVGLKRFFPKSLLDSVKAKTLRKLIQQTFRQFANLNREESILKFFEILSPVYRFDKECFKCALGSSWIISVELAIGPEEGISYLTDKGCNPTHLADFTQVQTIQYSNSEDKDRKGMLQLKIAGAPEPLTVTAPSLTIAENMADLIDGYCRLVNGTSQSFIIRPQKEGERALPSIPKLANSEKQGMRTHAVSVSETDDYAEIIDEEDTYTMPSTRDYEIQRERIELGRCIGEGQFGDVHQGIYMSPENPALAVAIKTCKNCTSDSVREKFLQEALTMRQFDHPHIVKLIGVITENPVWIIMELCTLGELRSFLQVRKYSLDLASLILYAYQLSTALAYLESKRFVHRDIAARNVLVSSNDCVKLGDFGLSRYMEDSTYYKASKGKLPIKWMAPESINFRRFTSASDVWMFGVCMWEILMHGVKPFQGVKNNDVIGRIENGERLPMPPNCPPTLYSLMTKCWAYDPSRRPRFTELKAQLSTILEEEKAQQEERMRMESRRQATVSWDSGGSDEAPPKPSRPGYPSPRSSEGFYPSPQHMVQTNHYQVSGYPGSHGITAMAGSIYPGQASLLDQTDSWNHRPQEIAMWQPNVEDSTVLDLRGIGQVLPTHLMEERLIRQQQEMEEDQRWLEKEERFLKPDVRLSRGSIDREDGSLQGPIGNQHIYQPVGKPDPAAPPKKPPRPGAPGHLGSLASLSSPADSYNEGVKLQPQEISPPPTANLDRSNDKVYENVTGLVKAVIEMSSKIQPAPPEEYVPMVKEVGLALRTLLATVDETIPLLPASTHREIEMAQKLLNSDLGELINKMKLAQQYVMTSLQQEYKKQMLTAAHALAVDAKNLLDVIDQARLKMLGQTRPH

[4] = tested on: Fibrinogen (Alexa647-labelled); experiment: Alexa647-fibrinogen binding to printed small molecules – biochemical, small-molecule microarray, 635/667 nm fluorescence, artefact control for SMM control-protein annotation, profiling panel (AID 1131); details: fibrinogen-A647 binding fluorescence, higher = more signal;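 also: z-score merges 667 nm fluorescence with per-spot signal-to-noise over triplicate slides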
[5] = biological target: Follistatin (Homo sapiens) (UniProt P19883); experiment: FST protein binding to printed compounds – biochemical, small-molecule microarray, 635/667 nm fluorescence, primary screen (AID 1132); details: 635 nm fluorescence, higher = more signal
Sequence of Follistatin (Homo sapiens) (P19883 whole entry, looked up): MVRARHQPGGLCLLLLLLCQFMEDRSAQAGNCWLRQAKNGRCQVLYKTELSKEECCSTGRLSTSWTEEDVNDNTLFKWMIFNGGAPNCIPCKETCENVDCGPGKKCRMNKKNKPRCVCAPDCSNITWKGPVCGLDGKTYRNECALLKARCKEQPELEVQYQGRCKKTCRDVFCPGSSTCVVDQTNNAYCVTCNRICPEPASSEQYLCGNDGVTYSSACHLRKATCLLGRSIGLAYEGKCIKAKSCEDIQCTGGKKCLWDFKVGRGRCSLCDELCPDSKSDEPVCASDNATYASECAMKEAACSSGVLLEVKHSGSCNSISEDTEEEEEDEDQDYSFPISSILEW

[6] = biological target: Fibroblast growth factor 2 (Homo sapiens) (UniProt P09038); experiment: basic fibroblast growth factor binding to printed compounds – biochemical, small-molecule microarray, 635/667 nm fluorescence, primary screen (AID 1133); details: FGF2, fluorescence 635/667, higher = more signal
Sequence of Fibroblast growth factor 2 (Homo sapiens) (P09038 whole entry, looked up): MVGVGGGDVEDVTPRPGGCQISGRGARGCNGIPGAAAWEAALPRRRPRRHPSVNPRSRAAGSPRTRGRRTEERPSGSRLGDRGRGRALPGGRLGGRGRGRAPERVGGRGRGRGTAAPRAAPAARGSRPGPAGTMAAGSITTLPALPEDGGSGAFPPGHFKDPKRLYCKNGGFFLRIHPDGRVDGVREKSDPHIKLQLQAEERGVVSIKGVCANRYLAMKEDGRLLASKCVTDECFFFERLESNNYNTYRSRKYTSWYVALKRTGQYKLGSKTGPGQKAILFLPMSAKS

[7] = JC-1 mitochondrial potential readout, lung cancer cells – cell-based, A549, JC-1 fluorescence, basal, 24 h, 100 nL, profiling panel (AID 1138); details: higher = more signal;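 also: A549 lung adenocarcinoma cells under basal conditions with no added stimulus; test concentration not given here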
Lefty1 = Lefty1 protein binding to printed compounds – biochemical, small-molecule microarray, 635/667 nm fluorescence, primary screen (AID 1139); details: fluorescence 635/667, higher = more signal
[8] = tested on: wheat germ agglutinin (Triticum aestivum), Alexa647-labelled; experiment: Alexa647-WGA lectin binding to printed small molecules – biochemical, small-molecule microarray, 635/667 nm fluorescence, artefact control for SMM control-protein annotation, profiling panel (AID 1140); details: WGA-A647 binding, 635 nm fluorescence, higher = more signal;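 also: score merges 667 nm feature emission with signal to noise over triplicate slides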
[9] = biological target: Luciferin 4-monooxygenase (Photinus pyralis) (UniProt P08659); experiment: inhibition of purified Photinus pyralis luciferase – biochemical, luminescence, purified enzyme, 2006 set, primary screen (AID 1141); details: purified firefly luciferase, SteadyGlo luminescence, 30 min; higher = more signal, called active from +8 up or from −8 down;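 also: cell-free assay with purified firefly luciferase at 100 ng per well in PBS; test concentration not given here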
Sequence of Luciferin 4-monooxygenase (Photinus pyralis) (P08659 whole entry, looked up): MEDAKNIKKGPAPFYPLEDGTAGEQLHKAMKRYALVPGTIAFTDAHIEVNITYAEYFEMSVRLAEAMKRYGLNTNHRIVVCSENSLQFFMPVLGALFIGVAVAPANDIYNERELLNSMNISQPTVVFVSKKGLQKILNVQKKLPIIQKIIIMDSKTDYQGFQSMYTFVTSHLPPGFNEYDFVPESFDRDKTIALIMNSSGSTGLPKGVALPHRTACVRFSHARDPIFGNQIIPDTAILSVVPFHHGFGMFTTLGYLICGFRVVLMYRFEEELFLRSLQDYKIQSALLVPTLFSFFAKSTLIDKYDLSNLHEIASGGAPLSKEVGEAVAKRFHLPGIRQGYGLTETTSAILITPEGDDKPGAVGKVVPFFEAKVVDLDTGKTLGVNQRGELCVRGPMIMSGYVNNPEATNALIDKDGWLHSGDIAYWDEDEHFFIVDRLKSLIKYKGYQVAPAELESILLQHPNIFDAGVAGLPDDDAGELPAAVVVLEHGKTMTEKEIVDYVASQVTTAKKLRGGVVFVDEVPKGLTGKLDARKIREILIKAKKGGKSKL

[10] = tested on: Wnt5a (protein binding on small-molecule microarray); experiment: small molecules binding Wnt5a protein – biophysical, small-molecule microarray, 635/667 nm fluorescence, primary screen (AID 1142); details: 635 nm fluorescence, higher = more signal;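 also: fluorescence read at 667 nm with signal to noise per printed feature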
[11] = ATP-based viability of Huh7 replicon cells – cell-based, CellTiter-Glo luminescence, basal, 48 h, cytotoxicity control for HCV replication inhibitor project, primary screen (AID 1143); details: higher = more signal, called active from +8 up or from −8 down;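 also: Huh7 hepatoma cells carrying a hepatitis C replication reporter with no stimulus; test concentration not given here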
[12] = Pseudomonas biofilm growth suppression – PAO1 strain, BacTiter-Glo luminescence, LB-PBS, primary screen (AID 1144); details: P. aeruginosa PAO1 biofilm, 12 h, higher = more signal
[13] = basal CRE-LacZ reporter activity in PC12 – cell-based, unstimulated, primary screen (AID 1145); details: no forskolin, luminescence, 4.5 h, higher = more signal, called active from +8 up or from −8 down
[14] = forskolin-driven CRE-LacZ activity in PC12 – cell-based, CRE-LacZ reporter, forskolin-stimulated, primary screen (AID 1146); details: luminescence, 4.5 h, higher = more signal, called active from +8 up or from −8 down;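 also: PC12 cells with 6xCRE LacZ reporter stimulated by forskolin 10 µM; beta-galactosidase reporter signal reflecting CREB driven transcription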
[15] = biological target: Streptavidin (Streptomyces avidinii) (UniProt P22629); experiment: compounds binding control protein streptavidin – biophysical, small-molecule microarray, 635/667 nm fluorescence, artefact control for SMM compound annotation, primary screen (AID 1147); details: higher = more signal;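 also: signal reflects streptavidin binding to arrayed compounds as a control protein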
Sequence of Streptavidin (Streptomyces avidinii) (P22629 whole entry, looked up): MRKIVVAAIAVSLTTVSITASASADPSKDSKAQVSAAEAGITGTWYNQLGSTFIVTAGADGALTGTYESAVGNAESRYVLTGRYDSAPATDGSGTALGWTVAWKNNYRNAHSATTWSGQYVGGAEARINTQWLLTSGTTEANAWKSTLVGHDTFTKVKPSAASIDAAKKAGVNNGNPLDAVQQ

[16] = probe aInhba binding on compound microarray – biochemical, small-molecule microarray, 635/667 nm fluorescence, primary screen (AID 1148); details: higher = more signal;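 also: score merges 667nm spot fluorescence with signal-to-noise for antibody binding to printed compounds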
Torsin-1A (Homo sapiens) [17] = biological target: Torsin-1A (Homo sapiens) (UniProt O14656); experiment: TOR1A wild-type binding on microarray – cell lysate, small-molecule microarray, lysate, 635/667 nm, primary screen (AID 1149); details: COS7 hTOR1A-WT lysate, 635 nm fluorescence, higher = more signal
Sequence of Torsin-1A (Homo sapiens) (O14656 whole entry, looked up): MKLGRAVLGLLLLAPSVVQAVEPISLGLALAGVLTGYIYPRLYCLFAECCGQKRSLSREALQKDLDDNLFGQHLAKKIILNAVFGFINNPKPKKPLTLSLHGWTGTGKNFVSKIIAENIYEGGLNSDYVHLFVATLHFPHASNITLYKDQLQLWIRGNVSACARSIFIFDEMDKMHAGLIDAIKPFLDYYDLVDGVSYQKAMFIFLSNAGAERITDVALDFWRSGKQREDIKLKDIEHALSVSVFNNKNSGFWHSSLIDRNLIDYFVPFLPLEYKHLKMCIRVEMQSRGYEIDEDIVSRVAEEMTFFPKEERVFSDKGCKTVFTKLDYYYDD

Torsin-1A (Homo sapiens) [18] = biological target: Torsin-1A (Homo sapiens) (UniProt O14656); experiment: torsin A mutant lysate binding on microarrays – cell lysate, small-molecule microarray, COS7 lysate, 635/667 nm fluorescence, primary screen (AID 1150); details: COS7 hTOR1A mutant lysate, 635 nm fluorescence, higher = more signal;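 also: score pools 667 nm emission and signal to noise measuring lysate protein binding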
[19] = tested on: Sonic hedgehog protein (Shh); experiment: Sonic hedgehog microarray binding compounds – biochemical, small-molecule microarray, 635/667 nm fluorescence, primary screen (AID 1151); details: 635 nm fluorescence, higher = more signal;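 also: Shh protein binding to compounds spotted on small-molecule microarray slides; score combines spot fluorescence intensity with signal-to-noise across triplicate slides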

Structure (SMILES) | composite z-score [1] | composite z-score [2] | composite z-score [3] | composite z-score [4] | composite z-score [5] | composite z-score [6] | z-score [7] | composite z-score (Lefty1) | composite z-score [8] | z-score [9] | composite z-score [10] | z-score [11] | z-score [12] | z-score [13] | z-score [14] | composite z-score [15] | composite z-score [16] | composite z-score (Torsin-1A (Homo sapiens) [17]) | composite z-score (Torsin-1A (Homo sapiens) [18]) | composite z-score [19]
C=CCNC(=O)[C@H]1[C@@H]2C(=O)O[C@@H](c3ccccc3)[C@@H](c3ccccc3)N2[C@@H](c2ccccc2OCCO)[C@]12C(=O)N(C(=O)OCCOC)c1ccc(C#CC3=CCCCC3)cc12 | 0.108 | 1.24 | 0.369 | 0.975 | 1.21 | 0.685 | -0.295 | 0.885 | 0.993 | -1.48 (inactive) | 0.356 | -4.73 (inactive) | 1.37 (inactive) | -0.333 (inactive) | 0.371 (inactive) | 1.08 | 0.423 | 1.02 | 0.798 | 0.826
C[C@]1(C(=O)NC2CC2)c2ccccc2C(=O)N(Cc2ccc(OC(F)(F)F)cc2)[C@H]1c1ccc(CO)cc1 | -0.725 | 0.722 | 0.576 | -0.796 | -0.239 | 0.0672 | 1 | -0.858 | -1.5 | 0.371 (inactive) | -0.0135 | -0.0474 (inactive) | 0.244 (inactive) | 1.64 (inactive) | -0.103 (inactive) | -0.825 | 0.152 | 0.398 | 0.398 | -0.379
COc1ccc([Si](C)(C)[C@H]2[C@H](CC(=O)N3Cc4ccccc4C[C@H]3CO)O[C@@]3(C(=O)N(Cc4cccc(N5CCCCC5=O)c4)c4ccccc43)[C@@H]2C)cc1 | 1.57 | 0.307 | 0.566 | 0.378 | 1.3 | 1.58 | 0.925 | 1.53 | 0.292 | -0.0418 (inactive) | 0.329 | -3.48 (inactive) | -0.185 (inactive) | 2.21 (inactive) | 0.114 (inactive) | -0.0717 | 0.0422 | 0.849 | 0.431 | 2.15
C=CCOC(=O)[C@H]1[C@@H]2C(=O)O[C@@H](c3ccccc3)[C@@H](c3ccccc3)N2[C@@H](c2ccc(OCCOC(=O)[C@H]3C[C@H]4C(=O)N[C@@H](Cc5ccccc5)C(=O)N4[C@H]3c3ccc(O)cc3)cc2)[C@]12C(=O)Nc1ccc(I)cc12 | 0.951 | 1.14 | 0.665 | 0.565 | 1.32 | 1.29 | -0.395 | 1.69 | 0.958 | -0.649 (inactive) | 0.72 | -0.918 (inactive) | -0.707 (inactive) | 1.09 (inactive) | 0.204 (inactive) | 0.133 | -0.0567 | 0.586 | 0.691 | 2.32
CC(C)C(O)C1C=CC2C(=O)N(C)C(=O)C2N1Nc1ccccc1 (stereo not given) | 0.932 | 1.14 | 0.746 | 0.78 | 0.828 | 0.0704 | -0.219 | -0.241 | 1.23 | -0.968 (inactive) | 0.361 | 1.03 (inactive) | -1.04 (inactive) | 0.0535 (inactive) | -0.0784 (inactive) | 0.53 | 0.85 | 0.378 | 0.597 | -0.361
CN(C)C(=O)[C@]1(CCC(=O)OC(C)(C)C)N=C(c2ccc(OCCCO)cc2)O[C@@H]1c1ccccc1 | 2.57 | 1.27 | 0.712 | 0.97 | 0.562 | 0.399 | 1.58 | -0.781 | 0.448 | -1.41 (inactive) | 0.677 | 0.325 (inactive) | 1.02 (inactive) | 0.493 (inactive) | 0.524 (inactive) | -0.092 | -0.0791 | 0.69 | 2.2 | -0.857
CC(C)(C)OC(=O)CC[C@]1(C(=O)O)N=C(c2ccc(OCCCO)cc2)O[C@H]1c1ccccc1 | 0.548 | 0.611 | 0.0043 | 0.284 | 0.329 | -0.236 | -0.132 | 0.0766 | 0.247 | 0.476 (inactive) | -0.221 | -1.48 (inactive) | -0.278 (inactive) | -0.986 (inactive) | -0.72 (inactive) | 0.235 | -0.102 | -0.272 | 0.113 | -0.899
O=C(CS)NCCCCCCNC(=O)[C@H]1C[C@H]2C(=O)N[C@@H](Cc3ccccc3)C(=O)N2[C@H]1c1cccc(OCCO)c1 | 2.12 | 1.24 | 0.127 | 0.93 | 1.39 | 1.61 | -0.66 | 1.14 | 0.772 | -1.91 (inactive) | 1.02 | 0.0054 (inactive) | -0.885 (inactive) | 0.285 (inactive) | -0.579 (inactive) | 1.22 | 0.177 | 0.78 | 1.06 | 1.72
C=CCOC(=O)[C@@H]1[C@H]2C(=O)O[C@H](c3ccccc3)[C@H](c3ccccc3)N2[C@H](c2ccc(OCCOC(=O)[C@H]3C[C@H]4C(=O)N[C@@H](CCCC[N+](C)(C)C)C(=O)N4[C@H]3c3ccc(O)cc3)cc2)[C@@]12C(=O)Nc1ccc(I)cc12 | 2.62 | 1.2 | 0.831 | 0.542 | 1.4 | 1.62 | -1.93 | 1.63 | 0.756 | 0.205 (inactive) | 0.568 | -0.449 (inactive) | -0.0678 (inactive) | 0.277 (inactive) | -0.391 (inactive) | 0.0658 | 0.0982 | 0.636 | 0.644 | 2.15
C=C(COC)/C(=C/C[C@@H](OC(=O)c1ccncc1)c1ccc(CO)o1)c1cnc2ccccc2c1 | 1.87 | 1.22 | 0.268 | 0.973 | 1.47 | 1.61 | -0.557 | 1.67 | 1.56 | -2.96 (inactive) | 0.911 | 0.173 (inactive) | -0.854 (inactive) | -0.611 (inactive) | -0.0377 (inactive) | 1.07 | -0.0136 | 1.86 | 0.962 | 2.46
